For 60 compounds, inhibition results are on record in PubChem BioAssay AID1565 (Sanford-Burnham Center for Chemical Genomics, 2009).

By inhibition is commonly meant the relative decrease from the control value, in per cent.

Each structure is given as a SMILES string. Out of some 290,000 compounds screened, about 3,200 (1.1%) were called active. Many of the other results were omitted from the sample, so actives are more common in it than they were. Unmarked numbers belong to inactive results. No stated cut-off is given here; in the data, active means inhibition above about 60%; inactive means the rest.

Sequence of Phosphoethanolamine/phosphocholine phosphatase (Homo sapiens) (Q8TCT1 whole entry, looked up): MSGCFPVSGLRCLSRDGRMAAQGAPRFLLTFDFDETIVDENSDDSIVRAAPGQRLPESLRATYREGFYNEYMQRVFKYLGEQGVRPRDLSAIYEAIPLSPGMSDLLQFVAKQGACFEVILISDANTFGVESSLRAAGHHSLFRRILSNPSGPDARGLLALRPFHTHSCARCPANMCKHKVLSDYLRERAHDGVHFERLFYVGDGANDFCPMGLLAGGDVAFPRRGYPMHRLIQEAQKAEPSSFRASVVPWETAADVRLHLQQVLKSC

This test concerns the target Phosphoethanolamine/phosphocholine phosphatase (Homo sapiens) (UniProt Q8TCT1). The test is described as follows: PubChem AID 1565. The note with it: recombinant PHOSPHO1, absorbance phosphatase assay; at 13.3 µM; stronger effect = higher value.
In the case of `CCOC(=O)C1=C(CN2CCc3ccccc32)NC(=O)NC1c1ccc(Cl)cc1` (stereo not given), the inhibition is 18.7%.
Under `Cc1ccc(C)c(NC(=O)c2cc(-c3cc(C)cc(C)c3O)n[nH]2)c1` stands 41.9%; under `COc1ccc(/C=N/NC(=O)C2CC2)c(OC)c1OC`, 21.2%.
Under `Cc1ccc(S(=O)(=O)C(C#N)c2nc3ccccc3nc2N2CCCC2)cc1C` (stereo not given) stands 95.8% (active); under `COc1ccc(-c2nnc(SCC(=O)c3cccs3)o2)c(OC)c1`, 28.9%.
Then `CC(=O)OC(COc1ccc(F)cc1)Cn1cnc2ccccc21` (stereo not given), with 43.9%.
`CCS(=O)(=O)NCCc1ccc(OC)c(OC)c1`: the inhibition is -2.4%.
Under `Fc1ccc(/C=N/n2c(COc3ccccc3)n[nH]c2=S)cc1` stands 5.5%; under `N#Cc1ccc(C2N=C(c3ccccc3)NO2)cc1` (stereo not given), 30.4%; under `CCOc1ccc(S(=O)(=O)Nc2ccc(S(=O)(=O)Nc3cc(OC)ccc3OC)cc2)cc1`, -2.6%.
Then `Cc1[nH]c(C)c(S(=O)(=O)N2CCN(c3cccc(C(F)(F)F)c3)CC2)c1C(=O)N1CCCC1`, with 12.1%; and `Cn1c(-c2sccc2OCc2cccc(C(F)(F)F)c2)n[nH]c1=S`, with 36.7%.
Under `OCCN1CCN(C(=S)c2ccc(-c3ccccc3)cc2)CC1` stands 71.4% (active); under `COCCCn1c(SCC(=O)Nc2ccccc2)nnc1-c1ccncc1`, -12.8%; under `CC(=O)c1cccc(NC(=O)CN2C(=O)c3cccnc3Oc3ccc(Cl)cc32)c1`, 18.3%.
For `COc1ccc(Cl)cc1NC(=O)CN(C)C(=O)CCCc1c[nH]c2ccccc12`, the inhibition is 9.8%.
For `S=C(c1ccccc1)N1CCCC1`, the inhibition was 29%.
Then `O=C(CSc1nnc(-c2cccs2)n1-c1ccccc1)N1CCN(C(=O)c2ccco2)CC1`, with 89.7% (active); and `Nc1nnc(SCn2nnc3ccccc3c2=O)s1`, with 16.1%.
Turning to `CCOC(=O)c1ccc(NC(=O)CSc2nnc(COc3ccccc3OC)n2C)cc1`, the inhibition is 6.3%.
In the case of `COc1ccc2[nH]c(=O)c(-c3noc(-c4ccc(F)cc4)n3)cc2c1`, the inhibition was 80.2% (active).
Under `Cc1ccc(OCC(=O)NC(C)c2ccccc2)cc1C` (stereo not given) stands -16.6%.
For the compound `CCc1ccc(NC(=O)C(=O)NNC(=O)c2cccs2)cc1`, the inhibition is 44.9%.
Regarding `COC(=O)c1ccc(COc2ccc(C#N)cc2)o1`, the inhibition was 44.1%.
As to `O=C1NC(c2ccncc2)Nc2sc3c(c21)CCCC3` (stereo not given), the inhibition was 97.6% (active).
Consider `O=C(O)CC1(CC(=O)Nc2cccc(C(F)(F)F)c2)CCCC1`, for which the inhibition is 24%.
Take `CCOC(=O)c1cc(S(=O)(=O)NCCc2ccc(OC)c(OC)c2)cn1C`: the inhibition is 69.7% (active).
Under `CC(C)(C)SCCSC1=CC(=O)CC(c2ccccc2)C1` (stereo not given) stands 14.1%; under `Cc1cc(NC(=O)CSc2nnc(Nc3ccccc3F)s2)no1`, -3.4%; under `O=S(=O)(NCc1ccccc1)c1ccc(S(=O)(=O)N2CCCC2)cc1`, 3.4%.
Then `CCCCn1c(=S)[nH]c2cc(S(=O)(=O)N3CCCCC3)ccc21`, with 99.7% (active); and `Cc1nnc(SCC(=O)Nc2ccc(S(=O)(=O)Nc3ccc(Cl)nn3)cc2)s1`, with 7.5%.
Turning to `CC(C)C(C(=O)NCc1ccco1)N(CC1CCCO1)C(=O)CNS(=O)(=O)c1ccc(F)cc1` (stereo not given), the inhibition is 46.2%.
For the compound `Cc1cc(C)cc(NC(=O)C2CCCN2S(=O)(=O)c2cccc3cccnc23)c1` (stereo not given), the inhibition is 44.5%.
Under `COC(=O)C1CCCCN1C(=O)c1ccc(OC2CCN(C(C)=O)CC2)c(OC)c1` (stereo not given) stands 57.6%.
Then `COc1cc(C(=O)NCc2nnc(SCC(=O)c3ccc(Cl)cc3)o2)cc(OC)c1OC`, with 43.5%; and `COc1ccc(CCNC(=O)CN2C(=O)CCSc3ccccc32)c(OC)c1`, with 6.9%; and `COc1ccc(OCCC(=O)c2ccc(OC)cc2)cc1`, with 20%.
Take `Cc1cc(NC(=O)CCC(=O)N(Cc2ccccc2)C(C(=O)NC2CCCC2)c2ccc(C)o2)no1` (stereo not given): the inhibition was 46.2%.
Consider `Cn1cc(S(=O)(=O)Nc2ccc(Cl)cc2Cl)c(=O)n(C)c1=O`, for which the inhibition was 20.2%.
Under `O=C(CNC(=O)c1ccccc1)NCC(=O)OCc1ccc(Cl)cc1` stands 62.3% (active); under `Cc1nc(NC(=O)c2ccc3c(c2)OCCO3)ccc1Br`, 7.6%.
Regarding `COc1ccc(O)c(/C=N/N=C/c2cccc([N+](=O)[O-])c2)c1`, the inhibition was 4.2%.
Under `CSCC[C@H](NC(=O)N1CCn2c1nc1ccccc12)C(=O)NC1CCCCC1` stands 35.5%; under `COC(=O)c1ccc(/C=C2/C(=O)Oc3ccccc32)cc1`, 32.5%.
With `O=C(CSCc1cccs1)N1CCCC1`, the inhibition is 31%.
Then `S=c1[nH]nc(-c2ccc(Cl)cc2)n1CC1CCCO1` (stereo not given), with 90.4% (active).
For `Cc1ccc(NC(=O)CSc2nnc(-c3cnccn3)n2Cc2ccco2)cc1C`, the inhibition was -3.2%.
Under `COc1ccc(-c2nnc(NC(=O)CS(=O)(=O)c3ccc(Cl)cc3)o2)c(OC)c1` stands 46.9%.
For `COC(=O)Cc1cnc(NC(=O)CSc2nc(C(C)C)cc(=O)[nH]2)s1`, the inhibition was 26.5%.
Then `COc1cc(NC(=O)CN(C)S(=O)(=O)c2ccc3nc(C)sc3c2)cc(OC)c1`, with -3%; and `Cc1cccc(NC(=O)c2cccc(C(=O)Nc3cccc(C)c3C)n2)c1C`, with 14.9%; and `O=C(CSc1nnc(-c2ccco2)n1CC1CCCO1)c1ccccc1` (stereo not given), with 69.4% (active).
As to `O=Cc1c(NCCc2cccc(F)c2)c2ccccc2[nH]c1=O`, the inhibition is 19.2%.
As for `N#Cc1c(-c2ccccc2)cc(-c2ccccc2)nc1SCC(=O)O`, the inhibition is -12.1%.
Under `Cn1cc(CNC(=O)c2ccc(OC3CCN(Cc4ccccn4)CC3)cc2)cn1` stands 69% (active).
Turning to `COc1ccc(S(=O)(=O)NCC(=O)NC2CC2)cc1OC`, the inhibition was 27.6%.
Regarding `O=C(CSc1nnc(CNC(=O)c2ccc(F)cc2)o1)Nc1ccc2c(c1)OCO2`, the inhibition is -23.1%.
With `O=C(Cn1nnc2ccccc2c1=O)NCc1ccc(Cl)cc1`, the inhibition is 62.9% (active).
Then `Cc1nc(SCC(=O)N2CCc3ccccc3C2)c2c(C)c(C)sc2n1`, with 9.7%.
